GPR151 activ – human GPR151 activation; Q8TDV0; PathHunter beta-arrestin GPR151 cells, luminescence; activation, % at 11.2 µM; actives 1% (n = 650,000); AID 1508602; in the data active = activation above about 4.9%;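 also: 0% = median of compound wells and 100% = cells with positive control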
Target sequence (Q8TDV0 whole entry, looked up): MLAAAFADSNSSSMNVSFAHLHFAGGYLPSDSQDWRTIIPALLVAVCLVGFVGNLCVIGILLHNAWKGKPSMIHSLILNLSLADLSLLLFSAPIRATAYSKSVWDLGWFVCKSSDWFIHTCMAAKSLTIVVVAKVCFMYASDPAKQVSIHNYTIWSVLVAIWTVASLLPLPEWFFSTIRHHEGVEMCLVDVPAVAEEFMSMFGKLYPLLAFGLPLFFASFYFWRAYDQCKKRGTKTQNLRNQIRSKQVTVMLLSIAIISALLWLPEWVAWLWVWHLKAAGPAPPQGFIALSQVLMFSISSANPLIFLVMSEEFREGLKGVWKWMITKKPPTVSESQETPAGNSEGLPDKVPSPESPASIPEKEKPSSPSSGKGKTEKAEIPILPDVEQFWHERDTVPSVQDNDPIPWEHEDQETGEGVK
MITF inh – inhibitors of human MITF. AlphaScreen MITF homodimerization, bead proximity signal. O75030. inhibition, % at 2.6 µM. actives 0.91% (n = 650,000); in the data active = inhibition above about 50%;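 also: 0% = vehicle wells with protein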
FBW7 activator – human FBW7 E3 ligase activation, primary screen | AID 1259310 | AlphaScreen FBW7–phospho-cyclin E peptide binding, activator screen | actives 0.13% (n = 650,000) | normalized activity (activation), % at 26.1 µM; in the data active = normalized activity above about 1.9%;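 also: purified mutant Fbw7 with reduced substrate affinity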
TEAD-YAP block – TEAD-YAP interaction inhibition; HEK-TIYL cells, TEAD-Gal4/YAP UAS-luciferase luminescence; inhibition, % at 9.12 µM; actives 1.4% (n = 640,000); in the data active = inhibition above about 32%;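 also: 0% = median of test compound wells and 100% = reference inhibitor wells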
Starred values were filed as active, the others as inactive; ! = not active in a repeat. Hits are enriched below; roughly 3.4% of the tested compounds scored in any of these assays.

How did O=C(/C=C/c1cccs1)Nc1ccc(Cl)c([N+](=O)[O-])c1 do in these assays?
GPR151 activ: -1; MITF inh: 4; FBW7 activator: 0; TEAD-YAP block: -33

What do the screens show for `Nc1ccccc1C(=O)NCCc1ccccc1`?
GPR151 activ: -5; MITF inh: -6; FBW7 activator: 0; TEAD-YAP block: 63*

Results for O=C(NCc1ccc(F)cc1)C1CC1c1ccccc1 (stereo not drawn) ?
GPR151 activ: 0; MITF inh: 9; FBW7 activator: 0; TEAD-YAP block: -1

What do the screens show for `O=C(CN1CCCC1)Nc1cccc([N+](=O)[O-])c1`?
GPR151 activ: 4; MITF inh: 16; FBW7 activator: 0; TEAD-YAP block: -4

Results for O=C(O)c1ccc(/C=N\n2c(C3CCCCC3)n[nH]c2=S)cc1 ?
GPR151 activ: -1; MITF inh: -6; FBW7 activator: 0; TEAD-YAP block: 12

How did O=C(Nc1ccccc1Cl)c1cc([N+](=O)[O-])ccc1O do in these assays?
GPR151 activ: -6; MITF inh: 23; FBW7 activator: 1; TEAD-YAP block: 60*

What do the screens show for `COc1ccc(-c2cn3ccccc3n2)cc1F`?
GPR151 activ: -8; MITF inh: 9; FBW7 activator: 0; TEAD-YAP block: 55*

Results for COc1cc(C(=O)N/N=C/c2cccc(OC(=O)N3CCOCC3)c2)cc(OC)c1OC ?
GPR151 activ: 2; MITF inh: 19; FBW7 activator: 0; TEAD-YAP block: 58*

What do the screens show for `COc1ccc2cc3cc(C(=O)N4CCCCC4C)oc3nc2c1` (stereo not drawn)?
GPR151 activ: -3; MITF inh: -6; FBW7 activator: 0; TEAD-YAP block: 36*

Results for CCOc1cc(C2Nc3ccc(C(=O)c4ccccc4)cc3NC3=C2C(=O)CCC3)ccc1O (stereo not drawn) ?
GPR151 activ: 1; MITF inh: 3; FBW7 activator: 0; TEAD-YAP block: 64*

Results for O=C(COc1cccc2ccccc12)Nc1ccncc1 ?
GPR151 activ: 0; MITF inh: 6; FBW7 activator: 0; TEAD-YAP block: 40*

How did CCOCCOC(=O)c1cccc(NC(=O)c2ccccc2Cl)c1 do in these assays?
GPR151 activ: 1; MITF inh: -10; FBW7 activator: 0; TEAD-YAP block: -16

How did COc1ccc(-c2cc(=O)c3c(O)cc(O)cc3o2)cc1 do in these assays?
GPR151 activ: 1; MITF inh: 13; FBW7 activator: 0; TEAD-YAP block: 53*!

How did COc1ccc(NC(=S)NCCCCCC(=O)C[N+](=O)[O-])cc1 do in these assays?
GPR151 activ: 1; MITF inh: -7; FBW7 activator: 0; TEAD-YAP block: 1

What do the screens show for `NC(=O)c1ccccc1Nc1cc(NC(=O)Cc2ccc(F)cc2)ncc1Cl`?
GPR151 activ: 1; MITF inh: 8; FBW7 activator: 0; TEAD-YAP block: 81*

What do the screens show for `O=C(Cc1ccc(F)cc1)NCC1(c2cccs2)CCOCC1`?
GPR151 activ: 1; MITF inh: 14; FBW7 activator: 1; TEAD-YAP block: 13

Results for CN1CCCN(C(=O)C2CC23CCN(Cc2nc(-c4ccccc4)cs2)CC3)CC1 (stereo not drawn) ?
GPR151 activ: 0; MITF inh: 6; FBW7 activator: 0; TEAD-YAP block: 3

Results for O=c1c(O[C@@H]2OC([C@H](O)CO)[C@H](O)[C@H]2O)c(-c2ccc(O)c(O)c2)oc2cc(O)cc(O)c12 (stereo partly drawn) ?
GPR151 activ: 1; MITF inh: 84*; FBW7 activator: 0; TEAD-YAP block: -7

Results for CC(=O)Nc1ccc(-c2cn3ccccc3n2)cc1 ?
GPR151 activ: -5; MITF inh: -1; FBW7 activator: 0; TEAD-YAP block: 39*

How did Cc1ccccc1OCC(=O)N/N=C/c1ccc(O)cc1 do in these assays?
GPR151 activ: 0; MITF inh: 12; FBW7 activator: 0; TEAD-YAP block: 0

What do the screens show for `CC(C)=CCCc1cc(C(=O)Nc2nccs2)c2ccccc2n1`?
GPR151 activ: 0; MITF inh: -2; FBW7 activator: 0; TEAD-YAP block: 16

What do the screens show for `O=C(Nc1ccc2c(c1)CN(C(=O)c1csnn1)CC2)c1ccc(C(F)(F)F)cc1`?
GPR151 activ: -1; MITF inh: -3; FBW7 activator: 0; TEAD-YAP block: 33*

Results for COc1ccc(CCNc2nc(-c3ccc(OC)cc3)nc3c2ncn3C(C)C)cc1 ?
GPR151 activ: 1; MITF inh: 0; FBW7 activator: 0; TEAD-YAP block: -1

What do the screens show for `CCOC(=O)/C(=N\Nc1ncnc2ccccc12)c1cccs1`?
GPR151 activ: -10; MITF inh: -3; FBW7 activator: 0; TEAD-YAP block: 36*

How did COc1cccc(-c2nn3c(C4COc5ccccc5O4)nnc3s2)c1 (stereo not drawn) do in these assays?
GPR151 activ: 2; MITF inh: 5; FBW7 activator: 0; TEAD-YAP block: 61*

Results for O=c1c(CN2CCN(c3cccc(Cl)c3)CC2)coc2ccccc12 ?
GPR151 activ: 0; MITF inh: 53*; FBW7 activator: 0; TEAD-YAP block: 43*

How did Cc1cc(C)c(NC(=O)CS(=O)CC(=O)N2CCN(c3ccc(F)cc3)CC2)c(C)c1 (stereo not drawn) do in these assays?
GPR151 activ: -1; MITF inh: 20; FBW7 activator: 1; TEAD-YAP block: -19

How did CC(=O)c1c(C)[nH]c(C(=O)CN2C(=O)c3ccccc3S2(=O)=O)c1C do in these assays?
GPR151 activ: -1; MITF inh: 16; FBW7 activator: 0; TEAD-YAP block: 41*

How did CC(=O)c1ccccc1-c1ccc2c(c1)CC(CNC(=O)c1ccc3c(c1)OCCO3)O2 (stereo not drawn) do in these assays?
GPR151 activ: 1; MITF inh: -21; FBW7 activator: 0; TEAD-YAP block: 37*

What do the screens show for `COc1ccccc1C1CC(=O)Nc2cc3c(cc21)OCO3` (stereo not drawn)?
GPR151 activ: -1; MITF inh: 11; FBW7 activator: 0; TEAD-YAP block: 53*

What do the screens show for `C=CCOc1ccc(/C=N/NC(=O)CSc2nc(C)cc(C)n2)cc1`?
GPR151 activ: 3; MITF inh: 14; FBW7 activator: 0; TEAD-YAP block: 11

What do the screens show for `COc1cc(C(=O)Nc2cc(C(=O)Nc3ccccc3SC)ccc2N2CC3CC(C2)c2cccc(=O)n2C3)cc(OC)c1OC` (stereo not drawn)?
GPR151 activ: 1; MITF inh: 12; FBW7 activator: 0; TEAD-YAP block: -12

What do the screens show for `CN(C)CCCN(C(=O)c1ccc(Br)s1)c1nc2c(F)cc(F)cc2s1`?
GPR151 activ: 3; MITF inh: -6; FBW7 activator: 3.2*; TEAD-YAP block: -9

How did Cc1cccc(NC(=O)COc2ccc(Cl)cc2C=C2C(=O)NC(=O)NC2=O)c1 do in these assays?
GPR151 activ: 1; MITF inh: 0; FBW7 activator: 0; TEAD-YAP block: -46

Results for COc1ccccc1NC(=O)c1ccc2c(=O)n(-c3ccc(F)cc3)c(=S)[nH]c2c1 ?
GPR151 activ: 1; MITF inh: 4; FBW7 activator: 0; TEAD-YAP block: -7

How did Cc1ccc(C)c2[nH]c(=O)c(CN(CCCO)C(=O)Nc3ccccc3F)cc12 do in these assays?
GPR151 activ: 0; MITF inh: 0; FBW7 activator: 0; TEAD-YAP block: 6

What do the screens show for `Oc1c(CN2CCCCCC2)cc(Cl)c2cccnc12`?
GPR151 activ: -1; MITF inh: 46; FBW7 activator: -1; TEAD-YAP block: 51*

Compound activity (PubChem BioAssay)
